# Screening data (PubChem BioAssay)
# Only some compounds are listed: those with a hit (about 7.3% of all), similar ones and a draw of the others.
# RORgamma inh: inhibitors of mouse ROR gamma transcriptional activity; AID 2551; P51450; Drosophila S2 Gal4-RORgamma UAS-luciferase reporter, 20 h; 5.4% of 310,000 active; Potency, µM (highest dose often 53.6 µM), for the others: at the highest dose activity change, negative = inhibition, actives largely listed as inhibitors; note: nearly all actives have a fitted effect of over 60% in size
# Target sequence (P51450 whole entry, looked up, the tested form may be a part): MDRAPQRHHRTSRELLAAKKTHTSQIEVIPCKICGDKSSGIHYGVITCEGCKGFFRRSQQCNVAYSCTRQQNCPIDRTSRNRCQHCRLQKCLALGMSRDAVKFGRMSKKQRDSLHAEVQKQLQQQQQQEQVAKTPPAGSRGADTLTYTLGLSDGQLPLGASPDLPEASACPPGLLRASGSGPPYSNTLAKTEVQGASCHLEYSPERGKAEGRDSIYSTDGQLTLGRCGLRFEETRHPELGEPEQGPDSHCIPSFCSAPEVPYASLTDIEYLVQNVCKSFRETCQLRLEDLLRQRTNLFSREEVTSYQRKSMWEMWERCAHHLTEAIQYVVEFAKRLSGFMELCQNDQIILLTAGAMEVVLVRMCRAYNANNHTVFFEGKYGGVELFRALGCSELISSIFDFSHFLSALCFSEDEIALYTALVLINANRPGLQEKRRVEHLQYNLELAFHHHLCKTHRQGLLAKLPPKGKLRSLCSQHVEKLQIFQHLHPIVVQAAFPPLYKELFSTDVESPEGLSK
#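 Luciferase reporter read in Schneider cells carrying Gal4-RORγ (mouse) and UAS-Photinus luciferase; cells given compound 1 h before 700 uM copper sulfate induction, then incubated 20 h at ambient temperature.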
# Gal4-VP16 FLuc: inhibits Gal4-VP16 luciferase reporter, ROR gamma counter-screen; Drosophila S2 Gal4-VP16 UAS-luciferase, luminescence, 20 h; 3.5% of 310,000 active; Potency, µM (titrated, usually from 53.6 µM), for the others: at the highest dose activity, negative = inhibition, hits mostly inhibitors; AID 2546;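 note: Gal4-VP16 expression switched on by copper sulfate through the metallothionein promoter; nearly all actives have a fitted effect of over 50% in size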
# Tau fibril ThT: tau fibrillization inhibition (ThT binding); 2.1% of 270,000 active; recombinant tau K18 P301L, heparin-induced fibrillization, ThT fluorescence; Potency, µM (highest dose often 57.4 µM), for inactives: at the top dose activity, negative = inhibition, hits mostly inhibitors; P10636; AID 1460; note: nearly all actives have a fitted effect of over 55% in size
# Target sequence (P10636 561-689 P618L limits assumed): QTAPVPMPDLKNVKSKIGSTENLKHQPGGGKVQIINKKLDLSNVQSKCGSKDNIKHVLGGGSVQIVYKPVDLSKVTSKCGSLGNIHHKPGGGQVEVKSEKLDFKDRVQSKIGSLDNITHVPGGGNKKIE
#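 Heparin-induced fibrillization of the P301L-mutant K18 repeat-domain fragment of human tau was followed by ThT binding in quantitative high-throughput format.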
# Tau FP inhib: blocks human tau fibril formation measured by polarization; AID 1468; 0.39% of 280,000 active; K18 P301L tau heparin fibrillization, Alexa594 FP, 6 h; P10636; Potency, µM (series often up to 57.7 µM), for inactives: at the highest dose activity, negative = inhibition, most hits filed as inhibitors; note: nearly all actives have a fitted effect of over 55% in size
#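 Steps: dispense K18 P301L tau (15 uM plus 0.24 uM Alexa 594 tracer, final) in pH 7 sodium acetate; add compound; add heparin (20 uM final); incubate 6 hr, 37 C; add ThT (30 uM final); after 1 hr ambient, read FP.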
# Tau fluor cs: counter-screen for tau fibril formation inhibitors. tau K18 P301L Alexa594 fluorescence, heparin fibrillization. Potency, µM (highest dose often 57.7 µM), without a hit: top-dose activity change, negative = decrease. 0.93% of 280,000 active. AID 1463; note: nearly all actives have a fitted effect of over 55% in size
#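 Human tau K18 P301L (15 uM unlabeled, 0.24 uM Alexa 594-labeled) in 100 mM sodium acetate pH 7 with 20 uM heparin, 6 hr at 37 C. ThT 30 uM added, 1 hr ambient; Alexa 594 FP and total fluorescence read at 555/632 nm.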
# * hit, by the source's call; ? = inconclusive; . = not tested or not shown; ! = not active in a repeat; [ ] = another dose, or the depositor's remark. Calls come from the whole dose curve; as a rule, active = well fitted curve in the direction sought with a large enough effect; inconclusive = small, poorly fitted or top-dose-only effect, or another doubt; inactive = no such curve, though single readings can be large; an effect the other way counts as inactive or inconclusive. % is set by controls: 0 for no effect and ±100 for the full control effect; potency is the fitted concentration of half-maximal effect.
SMILES,RORgamma inh,Gal4-VP16 FLuc,Tau fibril ThT,Tau FP inhib,Tau fluor cs
ClCc1ccccn1,-4%,-14%,.,.,.
CCC(C)(C)O,24%,-3%,.,.,.
CCn1nc(-c2ccccc2)nc2c(=O)n(C)c(=O)nc1-2,0.89µM*,1.3µM*,16µM*,?,-10%
CC(=O)C(O)C(c1ccccc1)c1c(O)c2ccccc2oc1=O (configuration not stated),2%,-2%,.,.,.
CN1CC[C@@]2(c3cccc(O)c3)Cc3nc4ccccc4cc3C[C@H]2C1,-17%,-11%,-9%,3%,-1%
O=C(CCCCCn1c(=S)[nH]c2ccccc2c1=O)N1CCC2(CC1)OCCO2,10µM*,?,-20%,7%,-12%
CCOc1cc(/C=N/NC(=O)c2cccs2)ccc1OC(=O)N1CCOCC1,30%,0%,?,-6%,-9%
Cc1ccc(-n2c(O)c(/C=N/NC(=O)c3ccncc3)c(=O)[nH]c2=O)cc1,40%,4%,?,-2%,-12%
COc1ccccc1N1CCN(Cc2ccccc2)CC1,-16%,3%,.,.,.
CCN1C(=O)/C(=C\c2ccc([N+](=O)[O-])s2)C(=O)NC1=S,-13%,-18%,3.5µM*,?,?
O=C(N/N=C/c1c(O)n(Cc2ccc(F)cc2)c(=O)[nH]c1=O)c1ccccc1,13µM*,12%,?,1%,-24%
CCC#N,20%,0%,.,.,.
CC1OC(OC2C(O)CC(OC3C(O)CC(OC4CCC5(C)C(CCC6C5CCC5(C)C(C7=CC(=O)OC7)CCC65O)C4)OC3C)OC2C)CC(O)C1O (configuration not stated),1.1µM*,-7%,-22%,11%,4%
COc1ccc(C(=O)Oc2cccc3cccnc23)cc1S(=O)(=O)N1CCOCC1,2.5µM*,4.5µM*,9%,15%,10%
CC(C)CON=O,-12%,-4%,.,.,.
CC(c1nc2ccccc2c(=O)[nH]1)N(C)CCOc1ccc(Cl)cc1 (configuration not stated),7.1µM*,?,-15%,5%,-23%
Cc1ccc(Cl)cc1N1CCN(c2ncnc3c2nc2n3CCCC2)CC1,.,.,?,-13%,-14%
CN1CCN(c2ccc(S(C)(=O)=O)cc2[N+](=O)[O-])CC1,-36%[10 µM],-2%,-3%,5%,0%
CCOCCCNC(=O)c1c[nH]c2ccc(S(=O)(=O)N(C)c3ccc(Cl)cc3F)cc2c1=O,.,.,3%,?,?
CN(C)C(=Nc1ccccc1)P(=S)(N(C)C)N(C)C,10µM*,-6%,-11%,-4%,-15%
Nc1ccc([N+](=O)[O-])cc1N,7%,-5%,.,.,.
COC(=O)COc1ccc(C[C@@H](C)NC[C@H](O)c2cccc(Cl)c2)cc1,-13%,-7%,.,.,.
ClC(Cl)(Cl)C(Cl)(Cl)Cl,2%,2%,.,.,.
CN1C(=O)c2ccccc2Sc2ccc(NC(=O)c3ccc(C(F)(F)F)cc3)cc21,.,.,14%,?,-12%
CCCCCn1c(=O)c(C(=O)NCc2ccc(Cl)cc2)c(O)c2ccccc21,10µM*,13µM*,.,.,.
SMILES,RORgamma inh,Gal4-VP16 FLuc,Tau fibril ThT,Tau FP inhib,Tau fluor cs
CCOc1cc(C=C2C(=O)NC(=O)NC2=O)ccc1OS(=O)(=O)c1ccccc1,-14%,-5%,?,5%,-7%
C[C@H](NC(=O)[C@@H](N)Cc1ccc(O)cc1)C(=O)NCC(=O)N(C)[C@@H](Cc1ccccc1)C(=O)NCCO,.,.,-2%,-10%,-11%
O=C(/C=C/c1ccc(Cl)cc1)NC(=S)N1C[C@H]2C[C@H](C1)c1cccc(=O)n1C2,13µM*,-3%,.,.,.
Cc1cccc(N2C(=O)NC(=O)/C(=C\c3cccn3-c3ccc(Cl)cc3)C2=O)c1,?,?,?,-3%,-13%
CN1CCN(c2ccc([N+](=O)[O-])c3no[n+]([O-])c23)CC1,1.3µM*,5.6µM*,13µM*,?,?
COc1cc2[nH]c(=O)n(-c3ccc(C)cc3)c(=O)c2cc1OC,13%,1%,-7%,3%,-7%
O=C(Oc1cccc2cccnc12)c1ccccc1,1.4µM*,?,-9%,-4%,-8%
ClCC(Cl)CCl,2%,-1%,.,.,.
Cc1ccc2c(c1)CC1(CN2C)C(=O)NC(=O)N(C(C)C)C1=O (configuration not stated),16%,1%,?,?,-8%
CCCCCCCCCCCCCC(=O)O[C@@H]1[C@@H](C)[C@@]2(O)[C@H](C=C(CO)C[C@]3(O)C(=O)C(C)=C[C@@H]23)[C@@H]2C(C)(C)C12OC(C)=O (some centres not stated),.,.,?,0%,-8%
COc1cc2c(cc1O)C[C@H]1c3c(cc(OC)c(O)c3-2)CCN1C,-35%,-13%,14µM*,?,?
CC[C@]1(O)CC[C@H]2[C@@H]3CCC4=CCCC[C@@H]4[C@H]3CC[C@@]21C,1%,4%,.,.,.
CCCCC(CC)COC(=O)c1ccc(C(=O)OCC(CC)CCCC)c(C(=O)OCC(CC)CCCC)c1 (configuration not stated),1%,-16%,.,.,.
CC(C)CNC(=O)c1c(N)n(Cc2ccc3c(c2)OCO3)c2nc3ccccc3nc12,?,7.1µM*,?,?,?
Cc1cccc(-n2c(O)c(/C=N/NC(=O)c3ccncc3)c(=O)[nH]c2=O)c1,35µM*,-10%,-2%,8%,3%
CCNC(=O)CCSc1nc2cc(Cl)ccc2o1,16%,?,-1%,-4%,1%
COc1cc2c(cc1OC)-c1c(OC)c(OC)c(C=O)c3c1[C@H](C2)N(C)CC3,-1%,1%,22µM*,?,?
CO[C@H]1[C@@H](O)CC(OC2[C@@H](O)CC(OC3[C@@H](O)C[C@H](OC4CC[C@@]5(C)C(CCC6C5CC(O)[C@]5(C)[C@H](C7=CC(=O)OC7)CCC65O)C4)O[C@@H]3C)O[C@@H]2C)O[C@@H]1C (some centres not stated),2.5µM*,-2%,.,.,.
Clc1ccc(C(c2ccc(Cl)cc2)n2cc[n+](CC(OCc3ccc(Cl)cc3Cl)c3ccc(Cl)cc3Cl)c2)cc1 (configuration not stated),?,11µM*,?,-2%,-5%
Clc1cc(Cl)c(Cl)c(Cl)c1,14%,-16%,.,.,.
